Most compounds without a hit are left out; they make up all but 5.5% or so of the library.
Chronic BCR inh = qHTS Assay to Find Inhibitors of Chronic Active B-Cell Receptor Signaling; Potency, µM (series often up to 46.1 µM), inactives show top-dose activity change, negative = inhibition, most hits filed as inhibitors; ABC-DLBCL IkBa-CBG/CBR reporter, luminescence ratio, 4 h; 340,000 tested, 0.05% active; AID 493014, 2011; active means well fitted inhibition curve with a large enough effect in the signal ratio, with a control signal flat, not every such curve was filed as active; inconclusive means small, poorly fitted or top-dose-only effect, or effect the other way, or a change in a side signal; the % refers to the signal ratio;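 further: plate controls were basal doxycycline-induced cells for no effect and cells given 10 µM MG132 for full effect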
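Cell line TMD8 (human ABC DLBCL), stably expressing tet-inducible CBG68-IkBa fusion and CBR; IMDM/0.5% FBS; cpd up to 46 uM; dox induction, 4 h, 37C/5% CO2; dual luminescence; green/red ratio; MG132 control.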
a7 integrin act = qHTS for Activators of Integrin-Mediated Alleviation for Muscular Dystrophy | alpha7betagal myoblasts, beta-gal FDG fluorescence, 48 h | Potency, µM (doses to about 38.3 µM), without a hit: at the highest dose activation, actives largely listed as activators | 350,000 tested, 0.064% active;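 further: 100% = response of the positive control SU9516; nearly all actives have a fitted effect of over 60% in size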
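alpha7betagal+/- myoblasts (passage 13, 250/well) treated 48 h at 37C with compounds at 1:260 dilution of DMSO stock. Lysed, then beta-galactosidase activity read as FDG fluorescence (ex 480/em 540) after 30 min, with pre-read for autofluorescence.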
uPA surface inh = qHTS for Inhibitors of Cell Surface uPA Generation | cell surface uPA generation assay, qHTS | Potency, µM (series often up to 38.3 µM), without a hit: at the highest dose activity change, negative = inhibition, usual class: inhibitors | 330,000 tested, 0.31% active | AID 540303, 2011; active means well fitted inhibition curve with a large enough effect; inconclusive means small, poorly fitted or top-dose-only effect; inactive means no such curve, though single readings can be large or run the other way; tested in mouse RAW 264.7 cells; further: on the % scale 0 is the no-effect control and ±100 the full control effect; nearly all actives have a fitted effect of over 55% in size
Mito fusion yeast = qHTS Assay for Small Molecule Inhibitors of Mitochondrial Division or Activators of Mitochondrial Fusion | S. cerevisiae fusion-defective mutant growth rescue, CellTiterGlo 48 h | Potency, µM (doses to about 46.1 µM), without a hit: at the top dose growth rescue (activation), actives largely listed as activators | 320,000 tested, 0.23% active; further: % of control where 0% means no effect; nearly all actives have a fitted effect of over 45% in size
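Growth-rescue viability read-out: after 48 h at the non-permissive 37C in glycerol/ethanol YPEG, yeast mitochondrial fusion mutants are measured by CellTiterGlo luminescence; compounds (23 nl pinned per well) restoring growth score as division inhibitors or fusion activators.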
RORgamma inh = qHTS for inhibitors of ROR gamma transcriptional activity; Potency, µM (series often up to 53.6 µM), inactives show top-dose activity change, negative = inhibition, usual class: inhibitors; Drosophila S2 Gal4-RORgamma UAS-luciferase reporter, 20 h; 310,000 tested, 5.4% active; further: on the % scale 0 is the no-effect control and ±100 the full control effect; nearly all actives have a fitted effect of over 60% in size
Target sequence (P51450 whole entry, looked up, the tested form may be a part): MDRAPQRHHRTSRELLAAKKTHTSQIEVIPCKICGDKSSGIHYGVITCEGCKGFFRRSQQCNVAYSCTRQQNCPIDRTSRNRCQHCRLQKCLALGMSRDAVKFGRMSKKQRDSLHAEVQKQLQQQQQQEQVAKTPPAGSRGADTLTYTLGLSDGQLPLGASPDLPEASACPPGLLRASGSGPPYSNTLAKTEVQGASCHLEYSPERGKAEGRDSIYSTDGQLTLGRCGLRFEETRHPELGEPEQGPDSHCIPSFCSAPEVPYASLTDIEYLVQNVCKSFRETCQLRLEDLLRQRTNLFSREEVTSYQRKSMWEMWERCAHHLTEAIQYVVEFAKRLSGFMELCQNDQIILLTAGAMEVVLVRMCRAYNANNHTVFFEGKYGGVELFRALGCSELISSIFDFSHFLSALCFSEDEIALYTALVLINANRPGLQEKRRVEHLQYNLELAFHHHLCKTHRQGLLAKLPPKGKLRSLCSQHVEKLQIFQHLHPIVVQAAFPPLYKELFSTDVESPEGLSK
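Read-out: Photinus luciferase luminescence; inhibitors lower reporter signal. Insect Schneider cells with Gal4-ROR gamma fusion under metallothionein promoter, UAS reporter; 700 uM final copper sulfate induction, 20 hr, ambient temperature.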
VP16 counter = VP16 counterscreen qHTS for inhibitors of ROR gamma transcriptional activity; AID 2546, 2010; 310,000 tested, 3.5% active; Drosophila S2 Gal4-VP16 UAS-luciferase, luminescence, 20 h; Potency, µM (doses to about 53.6 µM), inactives show at the top dose activity, negative = inhibition, usual class: inhibitors;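 further: Gal4-VP16 expression switched on by copper sulfate through the metallothionein promoter; on the % scale 0 is the no-effect control and ±100 the full control effect; nearly all actives have a fitted effect of over 50% in size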
* marks the source's active call; other numbers are inactive results; u = inconclusive; x = no result shown; [ ] = remark or other dose. Unless noted, the call rests on the fitted dose curve; in most records, active means well fitted curve in the direction sought with a large enough effect; inconclusive means small, poorly fitted or top-dose-only effect, or another doubt; inactive means no such curve, though single readings can be large; an effect the other way counts as inactive or inconclusive. Potency means the concentration at half of the fitted maximal effect.

SMILES	Chronic BCR inh	a7 integrin act	uPA surface inh	Mito fusion yeast	RORgamma inh	VP16 counter
COc1ccc(CC(=O)N(CCC2=CCCCC2)c2c(N)n(Cc3ccccc3)c(=O)[nH]c2=O)cc1OC	-1%	-3%	1%	-3%	x	x
O=C(N/N=C/c1ccc(-c2ccc(Br)cc2)o1)c1ccc2c(c1)OCO2	u	-10%	-6%	7%	3.5µM*	10µM*
CN(C)CCCN1C(=O)c2cccc3cccc(c23)C1=O	-2%	-70%	-9%	-2%	-44%	-8%
O=C(NC(=S)NC1CCCc2ccccc21)c1ccco1 (stereo not given)	u	-23%	-5%	-13%	7.1µM*	u
CCNC(=S)NNc1nnc(-c2ccccc2)c(-c2ccccc2)n1	0%	30%	13%	-6%	13µM*	u
Fc1cccc(Cc2noc(CN3CCSCC3)n2)c1	7%	-11%	-2%	4%	-30%	-4%
C=CCn1c(Cc2cccc3ccccc23)n[nH]c1=S	u	10%	-1%	-1%	4µM*	11µM*
O=C(NNC1=NCCC1)c1cccc(S(=O)(=O)N2CCOCC2)c1	11%	3%	2%	-16%	u	u
COc1ccc(CNc2nc(-c3ccc(C(=O)N(C)C)cc3)nc3ccccc23)c(OC)c1	x	x	x	x	u	-5%
O=C(c1ccccc1)c1ccc(Cn2cc(CCCO)nn2)cc1	u	9%	-29%	3%	u	13µM*
CC(C)(C)NC(=O)c1ccc2c(c1)N(CC(=O)N1CCCCC1)C(=O)C(C)(C)O2	u	-24%	5%	13%	0%	-4%
CCOC(=O)c1c(NC(=O)c2ccco2)sc2c1CCCCC2	-1%	-19%	-1%	4%	12%	4%
CCCCNC(=S)N(C)/N=C/c1c(F)c(F)c(F)c(F)c1F	2%	10%	6%	-7%	-1%	-10%
CCOc1cc(/C=N/NC(=O)Cc2ccc(C(F)(F)F)cc2[N+](=O)[O-])c(Br)cc1OC	-6%	-22%	-4%	-5%	-23%	u
CC(C)C(=O)Nc1cccc(NC(=S)NC(=O)c2ccc(Cl)cc2)c1	u	-52%	x	2%	6.3µM*	u
O=C(/C=C/c1ccco1)NC(=S)Nc1ccc(N2CCCC2)cc1	u	-21%	3%	-7%	2µM*	3.2µM*
CNC(=O)c1c(NC(=O)c2nc3ccccc3s2)sc2c1CCC2	u	x	x	9%	7.1µM*	8.9µM*
Cc1ccc(C)c(NC(=S)NCCc2c[nH]c3ccccc23)c1	6%	u	3%	19%	1.3µM*	11µM*
COc1ccc(NC2=NC(=S)N(c3ccccc3C)C23CCCCC3)cc1	12%	12%	6%	0%	7.1µM*	u
CCOc1ccc(/C=N/NC(=O)C(O)c2ccccc2)c(O)c1 (stereo not given)	-6%	-20%	-11%	0%	0.79µM*	2µM*
O=C(NCCc1ccccc1)Nc1ccc(Cl)cc1	u	26%	2%	3%	18%	4%
Cc1c(Cl)cccc1NC(=S)N(CCCN1CCOCC1)Cc1cccs1	-4%	-16%	-9%	-4%	10µM*	u
Cc1ccccc1OCCn1cnc2c(N)ncnc21	18µM*	-4%	-7%	0%	-29%	-4%
CCC/C(=N/NC(=O)c1csc(C)c1C)c1ccc(Cl)s1	u	-13%	4%	1%	16µM*	u
CCOC(=O)N1CCC(Nc2ncnc3c2cnn3-c2ccc(Cl)cc2)CC1	u	19%	5%	9%	8.9µM*	8%
SMILES	Chronic BCR inh	a7 integrin act	uPA surface inh	Mito fusion yeast	RORgamma inh	VP16 counter
O=c1c(O)c(-c2ccc(O)c(O)c2)oc2ccccc12	x	x	x	x	u	-24%
COC(=O)[C@@H]1[C@@H](C#N)C2(c3ccccc3-c3ccccc32)N(c2ccc(Cl)cc2)N1C#N	u	-49%	-12%	6%	16µM*	10µM*
Cn1c(C(=O)N2CCN(c3nc4ccccc4s3)CC2)cc2sccc21	-12%	0%[7.66 µM]	x	0%	17%	9%
COc1ccc(/C=C2\CCCc3c2nc2ccccc2c3C(=O)O)cc1OC	-5%	x	x	2%	6%	6%
O=C(Nc1nnc(-c2ccc3c(c2)CCCC3)o1)C1CCCCC1	-4%	23%	-3%	-6%	u	-2%
Cc1ccc(NC(=O)c2ccc3ncsc3c2)cc1S(=O)(=O)N(C)C	u	x	x	14%	7.9µM*	7.1µM*
CCOc1ccc(-n2c(-c3ccccc3)nnc2-c2ccccc2)cc1	6%	7%	-3%	0%	-5%	1%
CC(C)c1ccc(/C=C(\c2nc3ccccc3[nH]2)S(=O)(=O)c2ccccc2)cc1	u	-52%	-8%	u	u	u
CCOC(=O)n1ccn(C)c1=S	x	x	x	x	-25%	0%
COc1ccc(C(=O)NC(=S)N2CCN(C)CC2)cc1Br	-1%	1%	9%	-1%	0.45µM*	2.8µM*
CCOC(=O)CC1C(=O)NCCN1C(=O)COc1ccc(C(C)(C)C)cc1 (stereo not given)	1%	-26%	2%	0%	-24%	13%
Oc1ccc(Br)cc1/C=N/n1c(-c2ccccc2)n[nH]c1=S	4%	33%	-13%	1%	x	x
CCCCn1c(SCC(=O)/C(C#N)=C(\C)N)nc2ccccc2c1=O	-1%	20%	0%	17%	u	u
CN=C1C=CC(=C(c2ccc(N(C)C)cc2)c2ccc(N(C)C)cc2)C=C1	x	x	x	x	u	2.5µM*
O=C(Nc1ccc(NC(=O)c2ccco2)nc1)c1cccnc1	u	0%	-10%	0%	0.79µM*	u
CCn1c(COc2ccc3c(c2)OCO3)nnc1SCC(=O)c1ccccc1	u	-15%	-3%	-4%	13%	13µM*
CCOc1ccc(C(=O)NC(=S)N(Cc2ccccc2)Cc2ccccc2)cc1	u	-8%	x	0%	0.28µM*	0.79µM*
CN(c1ccccc1)S(=O)(=O)c1ccc(NC(=O)c2nc(S(C)(=O)=O)ncc2Cl)cc1	u	-66%	u	-9%	6.3µM*	2.8µM*
CC(=O)C1=C(C)NC(SCC(=O)c2cc(Cl)ccc2Cl)=C(C#N)C1c1ccco1 (stereo not given)	u	1%	-20%	23%	6.3µM*	3.5µM*

Screens (PubChem)
